Screening results: PubChem BioAssay, National Center for Advancing Translational Sciences (NCATS)
JMJD2A Tudor: qHTS Assay for Inhibitors of JMJD2A-Tudor Domain | Lysine-specific demethylase 4A (Homo sapiens), O75164 | AlphaScreen JMJD2A-Tudor / H3K4me3 peptide binding | Potency, µM (series often up to 114 µM), usual class: inhibitors | 4.4% of 390,000 active; also: nearly all actives have a fitted effect of over 50% in size
Target sequence (O75164 whole entry, looked up, the tested form may be a part): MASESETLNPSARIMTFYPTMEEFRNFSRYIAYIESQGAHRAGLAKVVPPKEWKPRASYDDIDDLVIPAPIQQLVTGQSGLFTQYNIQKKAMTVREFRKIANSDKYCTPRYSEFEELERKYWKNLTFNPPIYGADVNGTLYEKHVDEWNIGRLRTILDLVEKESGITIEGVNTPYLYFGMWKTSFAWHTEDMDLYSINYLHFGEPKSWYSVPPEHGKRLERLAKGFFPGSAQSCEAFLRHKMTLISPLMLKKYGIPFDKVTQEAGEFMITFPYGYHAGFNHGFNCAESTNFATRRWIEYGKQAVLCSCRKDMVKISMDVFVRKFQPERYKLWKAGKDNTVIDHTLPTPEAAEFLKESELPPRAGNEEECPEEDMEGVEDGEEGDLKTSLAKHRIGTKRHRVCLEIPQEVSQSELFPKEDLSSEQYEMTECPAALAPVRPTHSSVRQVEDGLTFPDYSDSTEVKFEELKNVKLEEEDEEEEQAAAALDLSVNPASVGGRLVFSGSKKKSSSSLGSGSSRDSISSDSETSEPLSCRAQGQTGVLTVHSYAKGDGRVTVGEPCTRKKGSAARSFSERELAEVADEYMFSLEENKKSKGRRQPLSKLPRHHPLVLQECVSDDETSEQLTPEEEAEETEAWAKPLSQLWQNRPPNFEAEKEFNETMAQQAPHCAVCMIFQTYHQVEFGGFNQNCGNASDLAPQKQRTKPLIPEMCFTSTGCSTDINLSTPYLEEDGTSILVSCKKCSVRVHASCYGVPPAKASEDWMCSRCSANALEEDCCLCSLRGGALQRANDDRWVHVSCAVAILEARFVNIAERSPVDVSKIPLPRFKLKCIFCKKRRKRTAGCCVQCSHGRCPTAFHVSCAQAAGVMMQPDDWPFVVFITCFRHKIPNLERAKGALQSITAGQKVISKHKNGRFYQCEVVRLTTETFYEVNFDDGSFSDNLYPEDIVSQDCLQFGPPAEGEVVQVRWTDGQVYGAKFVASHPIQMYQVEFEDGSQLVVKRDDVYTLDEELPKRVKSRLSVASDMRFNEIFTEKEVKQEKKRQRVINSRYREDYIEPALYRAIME
HP1b chromo inh: HTS for Inhibitors of HP1-beta Chromodomain Interactions with Methylated Histone Tails. AlphaScreen HP1-beta / biotin-H3K9me3 peptide binding. Chromobox protein homolog 1 (Homo sapiens), P83916. Potency, µM (top dose mostly 114 µM), usual class: inhibitors. AID 540317, 2011. 0.56% of 390,000 active; also: nearly all actives have a fitted effect of over 70% in size
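AlphaScreen: HP1-beta (50 nM) preformed 30 min with biotin-H3(1-18)K9me3 peptide (50 nM) in PBS pH 7.4, 0.01% Tween-20. Compound added for 30 min at RT, then streptavidin donor/nickel chelate acceptor beads (10 ug/mL) for 30 min.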
BAZ2B inh: qHTS Assay for Inhibitors of BAZ2B | 4.4% of 360,000 active | Potency, µM (series often up to 114 µM), actives largely listed as inhibitors | AlphaScreen BAZ2B-H3K14Ac peptide displacement | Bromodomain adjacent to zinc finger domain protein 2B (Homo sapiens), Q9UIF8; also: nearly all actives have a fitted effect of over 60% in size
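Complex of BAZ2B and biotin-H3K14Ac (50 nM apiece) forms over 30 min at RT, then faces library compounds up to 110 uM for another 30 min; AlphaScreen beads added, 20 min dark incubation, luminescence read.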
TDP1 block: qHTS Assay for Inhibitors of Tyrosyl-DNA Phosphodiesterase (TDP1); Tyrosyl-DNA phosphodiesterase 1 (Homo sapiens), Q9NUW8; recombinant TDP1, AlphaScreen DNA substrate cleavage; Potency, µM (top dose mostly 130 µM), usual class: inhibitors; 0.28% of 350,000 active; AID 485290, 2010; also: nearly all actives have a fitted effect of over 40% in size
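Recombinant human Tdp1 (E. coli-expressed, 1 nM final) preincubated with compounds 15 min at room temperature, then 5'-biotin/3'-phosphotyrosine-FITC DNA substrate (15 nM final) added for 5 min. AlphaScreen beads (10 ug/ml final) added 10 min; cleavage lowers signal.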
Sfp PPTase inh: qHTS Assay for Inhibitors of Bacillus subtilis Sfp phosphopantetheinyl transferase (PPTase); 3.5% of 310,000 active; Biochemical Sfp PPTase activity, qHTS; 4'-phosphopantetheinyl transferase ffp (Bacillus subtilis), Q9F4F7; AID 1490, 2009; Potency, µM, hits mostly inhibitors;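 also: the enzyme is Sfp with the accession as filed and its product quenches rhodamine fluorescence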
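Fluorescence-quenching assay: 15 nM Sfp-PPTase preincubated 15 min at room temperature with compound, then 5 uM rhodamine-CoA and 12.5 uM BHQ-2-labelled YbbR peptide added. Fluorescence (ex 525/em 598 nm) read at start and after 30 min; difference gives rate.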
G9a block: qHTS Assay for Inhibitors of Histone Lysine Methyltransferase G9a; Histone-lysine N-methyltransferase EHMT2 (Homo sapiens), Q96KQ7; G9a H3K9 monomethylation, AlphaScreen, 2 h; Potency, µM (titrated, usually from 102 µM), actives largely listed as inhibitors; 8.8% of 350,000 active; also: nearly all actives have a fitted effect of over 75% in size
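Chemiluminescent proximity detection of H3K9 monomethylation, read after 10 min bead incubation in the dark. Reaction: 20 nM G9a, 500 nM biotin-H3K9 peptide, 20 uM SAM cofactor, 2 h, room temperature, following 15 min enzyme-compound preincubation.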
Numbers stand for hits; n = inactive; u = inconclusive; x = no result shown; ! = repeats disagree; [ ] = another dose, or the depositor's remark. Shown are actives, neighbours in structure and some others; about 12% of the full set was active somewhere. Calls follow the shape of the dose curve; as a rule, active = well fitted curve in the direction sought with a large enough effect; inconclusive = small, poorly fitted or top-dose-only effect, or another doubt; inactive = no such curve, though single readings can be large; an effect the other way counts as inactive or inconclusive.

SMILES | JMJD2A Tudor | HP1b chromo inh | BAZ2B inh | TDP1 block | Sfp PPTase inh | G9a block
CCn1c(SCC(=O)Nc2cccc(C)c2)nc2c(c1=O)SC(C)C2 (centres undefined) | n | n | n | n | n | 50.1µM
COc1ccc(C(=O)NCCS(=O)(=O)N2CCOCC2)cc1 | n | n | n | x | x | n
c1cc(NC2CC2)nc(-c2ccoc2)n1 | x | x | x | x | 79.4µM | n[0.501 µM]
CCOC(=O)c1cc2occc2n1CCCN1C(=O)c2ccccc2C1=O | u | u | 50.1µM | n | n | 14.1µM
Cc1cc(C)nc(NC(=O)CSc2nc3ccccc3s2)n1 | n | n | n | n | n | n
Cc1ccc(C)c(N2CCN(Cc3nnnn3C3CCCCC3)CC2)c1 | n | n | n | n | 79.4µM | n
O=C(O)c1ccc(-n2cccc2/C=C2/SC(=O)N(CC(=O)N3CCCC3)C2=O)cc1 | 10µM | 14µM | 8.9µM | 50µM | n | 8.9µM
Cc1ccc(C)c(S(=O)(=O)N(C)c2ccc(OC(=O)C3CCN(C(=O)Nc4ccccc4)CC3)cc2)c1 | n | n | x | x | x | x
CCc1c(O)cc(=O)n(-c2ccccc2)c1-c1ccccc1 | n | n | 56µM | n | n | u
COc1ccc2cc(C(=O)Nc3ccccc3)sc(=O)c2c1OC | n | n | n | 16µM | n | n
COc1cc(C(=O)NCC(=O)N/N=C/c2cccnc2)cc(OC)c1OC | n | n | n | n | n | n
CCc1ccccc1OCCCN1CCCC1 | n | n | u | x | n | 50µM
Cc1ccc2occ(CN3CCN(c4ccccc4)CC3)c(=O)c2c1 | u | n | n | n | n | n[12.7 µM]
COc1c(N2CCN(C(=S)NCc3ccccc3)C(C)C2)c(F)cc2c(=O)c(C(=O)O)cn(C3CC3)c12 (centres undefined) | 56µM | n | 79µM | u | n | n
COc1cc(C(=O)NC2=C(C#N)CCC2)cc(OC)c1OC | n | n | n | x | n | 50.1µM
O=C1C2CCC(C2)C1CN1CCOCC1 (centres undefined) | n | n | x | x | x | x
COc1cc2c(cc1OC)C[N+](C)(C)CC2 | 50µM | n | n | n | u | n[12.7 µM]
CCOC(=O)c1[nH]c(C)c(/C(O)=C2\C(=O)C(=O)N(CCN(C)C)C2c2ccco2)c1C (centres undefined) | u | n | n | n | n | n[12.7 µM]
CCn1c(SCc2nc3sc(C(=O)O)c(C)c3c(=O)[nH]2)nc2ccccc21 | 40µM | 28µM | 25µM | 8.9µM | u | 2.5µM
CCn1c(N)c(C(=O)NCCCOC)sc1=S | n | 50µM | u | n | 20µM | 28µM
CCNc1nc(NCC)n2c(SCC(=O)Nc3ccc(NC(C)=O)cc3)nnc2n1 | n | n | 50µM | n[0.505 µM] | x | 50µM
CCc1ccccc1Nc1nc(N)nc(CSc2nnnn2C)n1 | n | n | u | n | n | n
Cc1ccc(S(=O)(=O)Cn2nnnc2C(c2ccccn2)N2CCN(c3ccccc3)CC2)cc1 (centres undefined) | n | n | u | n | n | 35µM
COC(=O)C1C(O)=C(C=NC2CCCCC2)C(=O)CC1(C)C (centres undefined) | n[11.4 µM] | n | n | n | n | n
CS(=O)(=O)N(CC(=O)NCCSc1ccccc1)c1cc(C(F)(F)F)ccc1Cl | n | n | n | x | x | n
SMILES | JMJD2A Tudor | HP1b chromo inh | BAZ2B inh | TDP1 block | Sfp PPTase inh | G9a block
CCOC(=O)c1[nH]c2ccc(F)cc2c1NC(=O)c1cc(OC)c(OC)c(OC)c1 | n[11.4 µM] | n | n | n | n | n[12.7 µM]
COc1ccc(CN(C)CCc2ccccn2)c(OC)c1OC | 1µM | u | 28.2µM | n | u | n[2.33 µM]
O=C(NNc1cc(C(F)(F)F)nc2ccccc12)Nc1cccc(Cl)c1 | n | n | n | x | n | u
COc1ccc(NC2=C(Cl)C(=O)N(c3ccccc3)C2=O)c(OC)c1 | u | n | n | n | n | u
CC(=O)Nc1sc2c(c1CN1CCN(c3ccccn3)CC1)CCCC2 | u | n | u | n | n | 32µM
O=C1CCN(CCc2ccccc2)CCN1C(CSc1ccc(Br)cc1)Cc1ccccc1 (centres undefined) | n | n | x | n | n | x
CC(OC(=O)CCCNC(=O)c1ccc(Cl)cc1)C(=O)N(C)Cc1ccccc1 (centres undefined) | n | n | n | n | n | x
CCCCC[C@H](O)/C=C/[C@@H]1[C@@H](C/C=C\CCCC(=O)OC)[C@@H](O)C[C@H]1O | 22.4µM | u | 14.1µM | 50.1µM | 25.1µM | 39.8µM
Cc1ccc2occ(C3NC(C(=O)O)CS3)c(=O)c2c1 (centres undefined) | n | n | 50µM | n | 14µM | 5µM
COc1ccc(OC)c(C(=O)NC(CC(N)=O)c2ccc(NCCOc3ccccc3)c([N+](=O)[O-])c2)c1 (centres undefined) | u | n | u | x | n | x
CS(=O)(=O)N1CCN(c2ccccc2NC(=O)c2ccc([N+](=O)[O-])o2)CC1 | 3.16µM | u | n | n | n | n
COc1ccc(/C(O)=C2/C(=O)C(=O)N(CCCN3CCOCC3)C2c2ccc(OC)cc2)cc1 (centres undefined) | n | n | n | x | n | x
CCN(CC)C(=O)/C(C#N)=C/c1cc(O)c(O)c([N+](=O)[O-])c1 | x | x | x | n | u | u
CCN1C(=O)/C(=C\c2ccco2)C(C(=O)OC)=C1C | u | n | u | n | n | u
O=C(Nc1nc2ccccc2s1)C1CCN(S(=O)(=O)c2cc([N+](=O)[O-])ccc2Cl)CC1 | u | n | 28µM | n | n | u
Cc1cc(NC(=O)CCN2C(=O)/C(=C\c3ccccc3Cl)SC2=S)no1 | n | n | n | n | 50µM | n
O=C(NCCOCCn1c(=O)oc2ccccc21)Nc1ccc(F)cc1 | n | n | n | n | x | n
Cc1ccc(CNC(=O)Cc2nc3nc(C)cc(C)n3n2)cc1 | n | n | n | n | n | n
CC(=O)OCC1=C(C(=O)O)N2C(=O)C(NC(=O)c3ccc(COc4ccc(Cl)cc4)o3)C2SC1 (centres undefined) | u | n | n | u | n | u
COc1cc2c(cc1OC)C(c1ccc(Cl)cc1)=NCC2 | n | n | n | x | n | n
Cn1ccc(/C=N/N=C2/NC(=O)CS2)n1 | n | n | n | x | u | 10µM
COc1ccc(OC)c(C2/C(=C(\O)c3ccc(OC)c(Cl)c3)C(=O)C(=O)N2CCN(C)C)c1 (centres undefined) | n | n | n | n | n | n[12.7 µM]
Cc1cccc(NC(=O)/C(C#N)=C\c2cccnc2)c1 | n | n | n | n | n | 50µM
O=C(CNc1ccc2ccccc2c1)N/N=C/c1ccc(C(=O)O)cc1 | n | n | u | n | n | u
CCOc1cc(C(=O)Nc2ccc3oc(-c4ccc(CC)cc4)nc3c2)cc(OCC)c1OCC | n | n | n | n[12.3 µM] | x | n
CN(C)c1ccc(CNC(=O)CCn2c(=O)c3cccn3c3ccc(F)cc32)cc1 | n | n | n | n | x | n
